Assay [1] deals with Plasmodium falciparum Sir2 (PF13_0152, Sir2A). The assay is described as follows: pfSir2 binders on small-molecule microarrays, primary screen, biochemical, small-molecule microarray, 635 nm fluorescence (AID 1098).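 Further: score merges spot fluorescence intensity with its signal-to-noise ratio.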 As to conditions: small-molecule microarray binding, fluorescence 635 nm; higher = more signal.
Assay [2] in a line: small-molecule microarray binders of probe aDKK1, primary screen, biochemical, biotinylated probe, 635/667 nm fluorescence (AID 1099).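 Further: score merges 667nm spot fluorescence with signal to noise across triplicate slides.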 As to conditions: higher = more signal.
Assay [3] is described as follows: small-molecule microarray binders of probe aCHRDL2, primary screen, biochemical, biotinylated probe, 635/667 nm fluorescence (AID 1100). As to conditions: higher = more signal.
Assay [4] in a line: splicing luciferase reporter signal modulators, primary screen, spliceosome inhibition project, cell-based, HEK293, splice +/- reporter (AID 1101).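 Further: HEK293 cells carrying a splicing-competent luciferase reporter gene; test concentration not given here.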 As to conditions: luminescence, 24 h, higher = more signal, called active from +8 up or from −8 down. On the technique in general: Reporter assays use an easily measured gene product as a stand-in for the process of interest.
The target of assay [5] is Fibroblast growth factor 10 (Homo sapiens) (UniProt O15520). The assay is described as follows: FGF10 binders on small-molecule microarrays, primary screen, biochemical, small-molecule microarray, 635 nm fluorescence (AID 1102). As to conditions: FGF10 binding, fluorescence 635 nm, higher = more signal.
Fibroblast growth factor 10 (Homo sapiens), sequence (O15520 whole entry, looked up): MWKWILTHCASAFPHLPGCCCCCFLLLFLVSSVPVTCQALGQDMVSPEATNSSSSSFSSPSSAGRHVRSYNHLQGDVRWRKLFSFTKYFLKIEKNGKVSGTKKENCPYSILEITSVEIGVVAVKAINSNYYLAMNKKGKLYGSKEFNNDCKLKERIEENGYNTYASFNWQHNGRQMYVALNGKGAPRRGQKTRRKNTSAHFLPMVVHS
Assay [6] deals with glycogen synthase kinase-3 (GSK3A per assay name; protocol says GSK3B). Kind of assay: GSK3 binders on small-molecule microarrays, primary screen, biochemical, small-molecule microarray, 635 nm fluorescence, GSK3A (AID 1103). Further: the record names both GSK3A and GSK3B. As to conditions: small-molecule microarray binding, fluorescence 635 nm; higher = more signal.
In assay [7] the target is Epidermal growth factor receptor (Homo sapiens) (UniProt P00533). Kind of assay: EGFR binders on small-molecule microarrays, primary screen, biochemical, small-molecule microarray, 635 nm fluorescence (AID 1104).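 Further: score merges 667 nm emission intensity with spot signal to noise over triplicate slides.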 As to conditions: EGFR binding, higher = more signal.
Epidermal growth factor receptor (Homo sapiens), sequence (P00533 whole entry, looked up): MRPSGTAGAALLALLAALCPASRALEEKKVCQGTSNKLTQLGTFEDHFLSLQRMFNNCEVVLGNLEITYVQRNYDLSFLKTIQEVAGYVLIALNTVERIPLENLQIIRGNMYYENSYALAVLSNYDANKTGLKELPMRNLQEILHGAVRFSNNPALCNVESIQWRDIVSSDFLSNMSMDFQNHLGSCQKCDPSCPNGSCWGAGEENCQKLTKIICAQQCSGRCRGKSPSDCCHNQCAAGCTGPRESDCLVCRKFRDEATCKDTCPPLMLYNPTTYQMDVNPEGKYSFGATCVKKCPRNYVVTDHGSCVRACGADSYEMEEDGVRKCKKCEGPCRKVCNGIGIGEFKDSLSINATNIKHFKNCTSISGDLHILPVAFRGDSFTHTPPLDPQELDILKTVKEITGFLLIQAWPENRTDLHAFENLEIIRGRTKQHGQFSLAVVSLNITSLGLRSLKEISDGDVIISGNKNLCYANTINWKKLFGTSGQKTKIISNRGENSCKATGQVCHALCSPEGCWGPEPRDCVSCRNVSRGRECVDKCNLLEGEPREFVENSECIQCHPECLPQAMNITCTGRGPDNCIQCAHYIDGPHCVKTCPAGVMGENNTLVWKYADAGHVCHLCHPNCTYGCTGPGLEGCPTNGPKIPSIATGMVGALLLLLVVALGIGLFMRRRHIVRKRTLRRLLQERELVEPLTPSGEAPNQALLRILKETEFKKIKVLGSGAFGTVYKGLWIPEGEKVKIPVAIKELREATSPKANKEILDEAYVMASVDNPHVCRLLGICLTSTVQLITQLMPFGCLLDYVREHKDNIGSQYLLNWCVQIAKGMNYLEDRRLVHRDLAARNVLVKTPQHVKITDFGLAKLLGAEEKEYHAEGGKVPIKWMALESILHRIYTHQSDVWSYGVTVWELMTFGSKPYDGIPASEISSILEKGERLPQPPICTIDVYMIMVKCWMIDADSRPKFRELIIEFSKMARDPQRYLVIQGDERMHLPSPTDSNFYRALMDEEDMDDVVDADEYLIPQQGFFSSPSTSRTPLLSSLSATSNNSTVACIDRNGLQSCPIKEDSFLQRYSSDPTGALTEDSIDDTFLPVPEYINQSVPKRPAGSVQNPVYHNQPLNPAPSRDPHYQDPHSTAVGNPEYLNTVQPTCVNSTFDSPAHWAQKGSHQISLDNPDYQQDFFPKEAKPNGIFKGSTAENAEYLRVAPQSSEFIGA
The target in assay [8] is Follistatin-related protein 3 (Homo sapiens) (UniProt O95633). Kind of assay: FSTL3 binders on small-molecule microarrays, primary screen, biochemical, small-molecule microarray, 635 nm fluorescence (AID 1105).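 Further: score merges emission near 667 nm and signal to noise per printed spot across three slides.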 As to conditions: FSTL3 binding, higher = more signal.
Follistatin-related protein 3 (Homo sapiens), sequence (O95633 whole entry, looked up): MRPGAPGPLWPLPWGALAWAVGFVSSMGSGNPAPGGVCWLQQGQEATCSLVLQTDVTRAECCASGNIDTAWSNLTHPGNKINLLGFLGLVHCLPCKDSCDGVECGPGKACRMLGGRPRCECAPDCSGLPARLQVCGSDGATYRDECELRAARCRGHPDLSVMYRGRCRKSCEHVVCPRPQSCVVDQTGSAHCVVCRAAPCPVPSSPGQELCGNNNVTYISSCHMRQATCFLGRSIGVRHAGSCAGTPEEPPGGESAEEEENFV
The target in assay [9] is Dickkopf-related protein 1 (Homo sapiens) (UniProt O94907). The assay is described as follows: DKK1 binders on small-molecule microarrays, primary screen, biochemical, small-molecule microarray, 635 nm fluorescence scan (AID 1106).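 Further: score merges emission near 667 nm with signal to noise over three replicate slides.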 As to conditions: DKK1 binding, higher = more signal.
Dickkopf-related protein 1 (Homo sapiens), sequence (O94907 whole entry, looked up): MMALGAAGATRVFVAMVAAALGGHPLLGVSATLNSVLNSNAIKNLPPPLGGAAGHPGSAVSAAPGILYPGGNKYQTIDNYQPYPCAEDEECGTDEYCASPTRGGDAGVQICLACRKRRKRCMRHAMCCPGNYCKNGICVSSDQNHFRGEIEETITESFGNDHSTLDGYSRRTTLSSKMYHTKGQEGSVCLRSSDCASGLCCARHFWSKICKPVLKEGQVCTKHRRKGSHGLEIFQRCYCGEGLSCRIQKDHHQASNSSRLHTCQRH
Assay [10] has as its system Inhibin beta A chain (activin A). Kind of assay: INHBA (activin A) binders on microarrays, primary screen, biochemical, small-molecule microarray, 635 nm fluorescence scan (AID 1107).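 Further: mouse activin A protein probed at 4.33 µg/mL on printed slides; score merges bound-protein fluorescence near 667 nm with spot signal-to-noise.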 As to conditions: small-molecule microarray binding, higher = more signal.
Assay [11] relates to Human papillomavirus type 1a protein E7 (residues 44-93). The assay is described as follows: HPV1a E7 fragment binders on microarrays, primary screen, biochemical, small-molecule microarray, residues 44-93, 635 nm fluorescence (AID 1108).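 Further: E7 fragment applied at 1 µg/mL in TBST for 1 h at 4 C; score combines spot fluorescence with its signal to noise ratio.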 As to conditions: small-molecule microarray binding, fluorescence 635 nm; higher = more signal.
Assay [12] is described as follows: modulators of HCV replicon luciferase signal, primary screen, HCV replication inhibitor project, Huh7 cells, luciferase reporter (AID 1109).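 Further: huh7 hepatoma cells harbouring a luciferase neomycin HCV replicon reporter; luciferase luminescence as measure of HCV replicon replication; test concentration not given here.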 As to conditions: 48 h, higher = more signal. For orientation: Replicon systems follow genome replication, usually without infectious particles.
The target of assay [13] is Left-right determination factor 2 (Homo sapiens) (UniProt O00292). The assay is described as follows: LEFTY2 binders on small-molecule microarrays, primary screen, biochemical, small-molecule microarray, 635 nm fluorescence scan (AID 1110). As to conditions: LEFTY2 binding, higher = more signal.
Left-right determination factor 2 (Homo sapiens), sequence (O00292 whole entry, looked up): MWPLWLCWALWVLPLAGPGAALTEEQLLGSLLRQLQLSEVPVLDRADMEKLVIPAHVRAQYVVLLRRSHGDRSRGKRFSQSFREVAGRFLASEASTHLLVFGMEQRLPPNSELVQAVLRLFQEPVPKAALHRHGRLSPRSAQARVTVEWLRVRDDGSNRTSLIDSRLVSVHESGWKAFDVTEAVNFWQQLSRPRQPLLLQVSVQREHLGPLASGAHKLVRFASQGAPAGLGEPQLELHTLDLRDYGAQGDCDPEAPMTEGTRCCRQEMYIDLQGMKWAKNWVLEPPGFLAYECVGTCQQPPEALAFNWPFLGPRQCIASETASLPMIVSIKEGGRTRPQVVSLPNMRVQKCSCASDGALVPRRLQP
For assay [14], the target named is Calmodulin-1 (Homo sapiens) (UniProt P0DP23). The assay is described as follows: CALM1 binders on microarrays, EGTA buffer, profiling panel, biochemical, small-molecule microarray, Cy5-labelled CALM1 (AID 1111).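 Further: labelled calmodulin applied in Tris saline Tween buffer holding calcium plus EGTA and DTT.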 As to conditions: Cy5-CALM1 binding fluorescence, higher = more signal.
Assay [15] shares this target. The assay is described as follows: calcium-bound CALM1 binders on microarrays, profiling panel, artefact control for SMM control-protein annotation, biochemical, small-molecule microarray, Cy5-labelled CALM1, plus calcium (AID 1112).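 Further: score merges spot fluorescence with signal to noise from triplicate slides.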 As to conditions: Cy5-CALM1 binding fluorescence, higher = more signal.
Assay [16] in a line: small-molecule microarray binders of probe aWnt5a, primary screen, biochemical, biotinylated probe, 635/667 nm fluorescence (AID 1113).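 Further: score merges 667 nm fluorescence intensity with signal-to-noise per printed feature.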 As to conditions: higher = more signal.
A short description of assay [17]: small-molecule microarray binders of probe aShh, primary screen, biochemical, biotinylated probe, 635/667 nm fluorescence (AID 1114).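 Further: probe is biotin-labelled aShh protein from a stem cell growth factor screen; measures binding of labelled protein to compounds printed on the slide; score merges feature fluorescence at 667 nm with signal-to-noise.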 As to conditions: higher = more signal.
The nature of assay [18]: small-molecule microarray binders of probe aNog, primary screen, biochemical, biotinylated probe, 635/667 nm fluorescence (AID 1115).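 Further: probe is biotinylated aNog protein used at 0.15 µg/mL for 1 h at 4 C; z-score combines 667 nm fluorescence of each spot with its signal to noise.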 As to conditions: higher = more signal.
For assay [19], the target named is Torsin-1A-interacting protein 1 (Homo sapiens) (UniProt Q5JTV8). The assay is described as follows: LAP1 binders from COS7 cell lysate, primary screen, small-molecule microarray, 635/667 nm fluorescence (AID 1116). As to conditions: COS7-hLAP1 lysate binding, 635 nm fluorescence, higher = more signal.
Torsin-1A-interacting protein 1 (Homo sapiens), sequence (Q5JTV8 whole entry, looked up): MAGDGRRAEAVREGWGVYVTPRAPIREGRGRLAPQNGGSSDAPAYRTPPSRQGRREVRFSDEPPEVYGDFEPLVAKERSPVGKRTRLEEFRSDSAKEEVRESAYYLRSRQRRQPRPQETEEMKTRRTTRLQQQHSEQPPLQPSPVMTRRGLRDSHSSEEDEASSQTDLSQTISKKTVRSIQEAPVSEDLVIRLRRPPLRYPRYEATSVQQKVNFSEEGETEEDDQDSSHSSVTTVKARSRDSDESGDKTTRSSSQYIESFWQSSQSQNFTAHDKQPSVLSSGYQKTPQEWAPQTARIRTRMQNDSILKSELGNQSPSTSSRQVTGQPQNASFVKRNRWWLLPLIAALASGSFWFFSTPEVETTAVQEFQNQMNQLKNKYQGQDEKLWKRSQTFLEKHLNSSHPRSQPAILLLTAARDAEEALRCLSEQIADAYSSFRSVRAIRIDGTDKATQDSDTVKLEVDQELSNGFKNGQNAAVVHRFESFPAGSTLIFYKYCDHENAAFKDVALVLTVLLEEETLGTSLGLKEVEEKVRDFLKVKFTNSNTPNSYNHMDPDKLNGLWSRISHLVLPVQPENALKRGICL
Assay [20] deals with Alpha-bungarotoxin (Bungarus multicinctus) (UniProt P60615). Kind of assay: alpha-bungarotoxin binders on microarray, profiling panel, artefact control for SMM control protein annotation, biochemical, small-molecule microarray, Alexa647 label, 635/667 nm fluorescence (AID 1117). As to conditions: alpha-BTX-A647 binding fluorescence, higher = more signal.
Alpha-bungarotoxin (Bungarus multicinctus), sequence (P60615 whole entry, looked up): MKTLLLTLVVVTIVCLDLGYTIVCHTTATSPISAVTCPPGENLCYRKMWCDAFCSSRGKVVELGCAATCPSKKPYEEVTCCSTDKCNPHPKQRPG

Active and inactive are the calls of the source.

For the compound `CCc1cc2c(nc1CC)CCN(CCC(C)=NO[C@@H]1O[C@H](COC(C)=O)[C@@H](OC(C)=O)[C@H](OC(C)=O)[C@H]1OC(C)=O)C2`, the composite z-score in assay [1] was 0.8; in assay [2], -0.0154; in assay [3], -0.82; in assay [5], 1.14; in assay [6], 0.642; in assay [7], 0.905. Besides, the composite z-score is 1.32 in [8]; 1.32 in [9]; 0.703 in assay [10]; 1.31 in assay [11]; 1.3 in assay [13]; -0.199 in [14]. In addition, the composite z-score in assay [15] is -0.502; in [16], 0.0251; in [17], -0.291; in assay [18], -0.152; in [19] it was 2.85; in assay [20], 1.01. In addition, the z-score in [4] is -0.763 (inactive); in [12], -0.998.

For the compound `CCc1cc2c(nc1CC)CCN(CCC(C)=NOC(C)CN1CCCCc3nc(C)c(C)cc31)C2` (stereo not given), the composite z-score is 0.526 in assay [1]; -0.0521 in assay [2]; -0.215 in [3]; 0.628 in assay [5]; 1.25 in [6]; 0.81 in assay [7]. For the same compound, the composite z-score in [8] was found to be 1.19; in assay [9], 0.841; in assay [10] it was 1.31; in assay [11], 1.38; in assay [13], 0.772; in [14] it was 0.499. Also, the composite z-score in assay [15] was 0.455; in [16], -0.0735; in assay [17], 0.0639; in assay [18], -0.1; in assay [19] it was 0.272; in assay [20], 0.946. Besides, the z-score is -0.242 (inactive) in [4] and -4.08 in assay [12].

`CCOC(=O)[C@H](CC(C)C)NC(=O)CCC1CC(OC(=O)NCc2ccc3c(c2)OCO3)CC2(CCCC(COC(=O)NCc3ccccc3)O2)O1` (stereo not given in full): the composite z-score is 0.58 in assay [1]; -0.197 in assay [2]; -0.495 in assay [3]; 0.713 in assay [5]; 0.486 in assay [6]; 0.316 in [7]. The composite z-score was 0.675 in [8]; 0.425 in assay [9]; -0.0973 in [10]; 1.37 in assay [11]; 0.355 in [13]; 0.562 in [14]. Further, the composite z-score is -0.158 in [15]; 0.0799 in [16]; -0.153 in assay [17]; -0.074 in assay [18]; 0.137 in [19]; 0.461 in assay [20]. Moreover, the results for the z-score in [4] and in assay [12] were -0.403 (inactive) and -0.0695, respectively.

For the compound `CC(=O)OC[C@H]1O[C@H](CC=NO[C@H](C)c2cn([C@@H]3COC[C@H]3O)nn2)C=C[C@@H]1OC(C)=O`, the composite z-score is 0.197 in assay [1]; -0.185 in assay [2]; -0.434 in [3]; 0.172 in assay [5]; 0.0915 in assay [6]; 0.476 in [7]. For the same compound, the composite z-score is 0.255 in [8]; 1.1 in [9]; 0.257 in assay [10]; -0.535 in [11]; 0.0524 in [13]; -0.616 in [14]. The composite z-score is -0.934 in assay [15]; -0.0685 in [16]; -0.206 in assay [17]; -0.17 in assay [18]; 0.637 in [19]; 0.799 in assay [20]. Moreover, the z-score was -1.06 (inactive) in assay [4] and -0.774 in [12].

With `CC(C)(C)N1C(=O)[C@H]2[C@H]3[C@H](O)[C@H](O)CC(=NNC(=O)OCc4ccccc4)[C@H]3CC[C@H]2C1=O`, the composite z-score was -0.195 in [1]; 0.0773 in [2]; -0.525 in assay [3]; 0.72 in [5]; 0.792 in assay [6]; 0.208 in assay [7]. The composite z-score is 0.889 in [8]; 0.608 in assay [9]; -1.06 in [10]; 0.978 in [11]; 0.613 in assay [13]; -0.0736 in [14]. Also, the composite z-score is -0.313 in assay [15]; -0.107 in [16]; 0.0141 in [17]; 0.0516 in assay [18]; 0.522 in assay [19]; 0.613 in assay [20]. In addition, the z-score in [4] was -0.422 (inactive); in [12] it was -1.9.

In the case of `COC(=O)[C@H](CCSC)NC(=O)CC=C[C@@H](C)CO`, the composite z-score was -0.0481 in assay [1]; -0.34 in [2]; -1.47 in assay [3]; 1.26 in assay [5]; 1.28 in assay [6]; 1.53 in assay [7]. Also, the composite z-score is 1.46 in [8]; 1.97 in [9]; -1.91 in assay [10]; 0.264 in [11]; 1.58 in assay [13]; -1.12 in [14]. Further, the composite z-score in [15] was -2.32; in assay [16] it was 0.149; in assay [17] it was -0.0192; in assay [18], -0.394; in assay [19], 1.21; in assay [20], -0.614. Moreover, the z-score in [4] was -0.0982 (inactive); in assay [12], 0.748.
